Results on 33 compounds are retold here after ChEMBL document CHEMBL3433997, “St. Jude Leishmania screening dataset” (2016).

Broadly, the inhibition is the drop in the measured response relative to a control, in per cent.

Type in all cases: functional
Assay [1] deals with Solute carrier family 2, facilitated glucose transporter member 1 (Homo sapiens) (UniProt P11166). The assay can be described thus: ST_JUDE_LEISH: Cytotoxicity at 2uM final concentration against transgenic Leishmania Mexicana promastigotes LmGLUT1 that are glucose transport deficient and complemented with the human glucose transporter GLUT1. Activity is measured by DNA content using SYBR green in vitro.

For assay [2], the target named is Hexose transporter 1 (Plasmodium falciparum) (UniProt O97467). Briefly: ST_JUDE_LEISH: Cytotoxicity at 2uM final concentration against transgenic Leishmania Mexicana promastigotes LmPfHT that are glucose transport deficient and complemented with the Plasmodium falciparum hexose transporter. Activity is measured by DNA content using SYBR green in vitro.
In assay [3] the target is Glucose transporter (Leishmania mexicana) (UniProt O61059). The assay can be described thus: ST_JUDE_LEISH: Cytotoxicity at 2uM final concentration against transgenic Leishmania Mexicana promastigotes LmGT2 that are glucose transport deficient and complemented with the L. Mexicana glucose transporter 2. Activity is measured by DNA content using SYBR green in vitro.

Solute carrier family 2, facilitated glucose transporter member 1 (Homo sapiens), sequence (P11166 whole entry): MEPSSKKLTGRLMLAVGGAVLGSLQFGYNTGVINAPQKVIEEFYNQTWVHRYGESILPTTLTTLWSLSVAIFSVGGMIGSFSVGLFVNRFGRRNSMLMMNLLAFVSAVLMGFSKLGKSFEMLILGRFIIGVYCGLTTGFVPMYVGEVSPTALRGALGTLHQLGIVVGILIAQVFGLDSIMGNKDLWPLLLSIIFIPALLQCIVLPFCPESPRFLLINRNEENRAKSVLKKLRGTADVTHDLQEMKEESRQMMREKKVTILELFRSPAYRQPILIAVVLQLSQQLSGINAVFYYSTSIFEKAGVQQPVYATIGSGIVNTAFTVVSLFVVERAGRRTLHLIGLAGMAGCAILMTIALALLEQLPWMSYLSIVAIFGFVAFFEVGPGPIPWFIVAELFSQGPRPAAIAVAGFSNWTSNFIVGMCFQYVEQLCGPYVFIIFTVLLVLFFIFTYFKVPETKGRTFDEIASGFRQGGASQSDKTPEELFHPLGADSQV

For `COc1ccc(CN2CCC(CN3CC4(OC3=O)c3ccccc3-c3ccccc34)C2)c(O)c1` (centres undefined), the values for the inhibition in assay [1], in assay [2] and in assay [3] were 10.8%, 9.02% and 11%, respectively.

`COc1ccc(Nc2nccc(-c3ccc4ccnc(NCCCCN)c4c3)n2)cc1`: the inhibition in assay [1] was -0.78%; in assay [2], -1.84%; in assay [3], -4.14%.

Consider `O=C(Cn1c(SCc2cccc(F)c2F)cc(=O)c2ccccc21)N(CCN1CCCCC1)Cc1ccc(-c2ccc(C(F)(F)F)cc2)cc1`, for which the results for the inhibition in assay [1], in assay [2] and in assay [3] were -1.53%, -1.37% and -1.85%, respectively.

As to `COc1ccc2[nH]c(C)cc(=NN=Cc3cc(C)ccc3O)c2c1`, the inhibition in assay [1] is 13.1%; in assay [2], 11.2%; in assay [3], 8.77%.

For `Fc1ccc(-c2cncc(Nc3ccncc3)n2)cc1`, the inhibition in assay [1] is 6.02%; in assay [2], 7.91%; in assay [3] it was 8.39%.

On to `CCOC(=O)c1c(SCc2cccc(F)c2F)[nH]c2ccccc2c1=O`, for which the inhibition was 0.37% in assay [1], -0.99% in assay [2] and 1.97% in assay [3].

With `CC(C)C[C@H](NC(=O)c1cc2ccccc2s1)C(=O)N[C@H]1CCN(Cc2ccc(OC[C@@H]3CCCN3C)c3ccccc23)C1`, the inhibition was 3.88% in assay [1], 5.05% in assay [2] and 2.71% in assay [3].

Consider `O=C(NC1CCC(CCN2Cc3cccc(C(F)(F)F)c3C2)CC1)c1cccc(-c2cccnc2)c1` (centres undefined), for which the values for the inhibition in assay [1], in assay [2] and in assay [3] were 3.38%, 1.73% and 2.16%, respectively.

Regarding `CC(C)c1ccc(NC(=O)Nc2ccc(Cn3ncc(N4CCCNCC4)c(Cl)c3=O)cc2)cc1`, the inhibition was 1.52% in assay [1], 1.29% in assay [2] and -0.56% in assay [3].

Take `O=C(NCC1CC1)C1CCN(C(c2ccccc2)c2nc3ccccc3s2)CC1` (centres undefined): the inhibition in assay [1] is -0.89%; in assay [2], -1.39%; in assay [3], -4.85%.

On to `O=C(NCCCCN1CCC(O)(c2ccc(Cl)cc2)CC1)c1ccc(Br)cc1`, for which the inhibition in assay [1] came to 4.03%; in assay [2], 2.65%; in assay [3], 4.04%.

As for `CC(=O)c1cc(N2CCCC2)ccc1N`, the results for the inhibition in assay [1], in assay [2] and in assay [3] were 2.5%, 2.6% and 2.09%, respectively.

Consider `N#Cc1cc(C(=O)c2cc(Cl)ccc2O)cn(-c2cccc(C(F)(F)F)c2)c1=O`, for which the inhibition in assay [1] was determined as 8.27%; in assay [2], 7.71%; in assay [3] it was 5.33%.

For `COc1cc(Cc2cnc(N)nc2N)cc(OCCCCC2SC(=O)NC2=O)c1Br` (centres undefined), the inhibition in assay [1] stood at 6.08%; in assay [2], 4.54%; in assay [3], 5.43%.

With `COc1cccc2cc(C(=O)N[C@@H](CC(C)C)C(=O)N[C@H](C=NNC(=O)OC(C)(C)C)Cc3ccccc3)oc12`, the inhibition in assay [1] amounted to 7.26%; in assay [2] it was 6.28%; in assay [3], 4.09%.

As to `Cc1ccc(Oc2cnn(C)c(=O)c2Nc2cccc(C(=O)NCCc3ccccn3)c2)c(C)c1`, the inhibition turned out to be 4.16% in assay [1], 4.25% in assay [2] and 3.26% in assay [3].

Turning to `O=C(Nc1ccc(F)c(Cl)c1)NC1CCN(c2ccnc3cc(Cl)ccc23)C1` (centres undefined), the inhibition in assay [1] stood at 6.4%; in assay [2], 6.38%; in assay [3] it was 8.81%.

`CC(C)OC(=O)c1ccc(NC(=O)N[C@@H](Cc2ccc(O)cc2)C(=O)NC2CC3CCC(C2)N3Cc2ccccc2)cc1` (some centres undefined): the inhibition in assay [1] is 5.85%; in assay [2], 4.77%; in assay [3], -0.07%.

`Cc1cc(NC(=O)c2cccs2)ccc1OC1CCN(Cc2ccccc2)C1` (centres undefined): the results for the inhibition in assay [1], in assay [2] and in assay [3] were 0.25%, -0.44% and 1.56%, respectively.

For `Cc1cc(NC(=O)c2ccsc2)ccc1OC1CCN(Cc2ccc(F)cc2)CC1`, the figures for the inhibition in assay [1], in assay [2] and in assay [3] were -0.33%, 2.48% and 1.6%, respectively.

Turning to `COc1ccc(-c2ccc(NC(=O)c3ccc(Cl)cc3)cc2)cc1CN1CCN(C)CC1`, the values for the inhibition in assay [1], in assay [2] and in assay [3] were -0.67%, -2.59% and -0.55%, respectively.

In the case of `O=C(/C=C/C=C/c1ccc(Cl)c(Cl)c1)NCCCCCN1CCCC2CCCCC21` (centres undefined), the inhibition came out at 13.3% in assay [1], 12.3% in assay [2] and 13.2% in assay [3].

In the case of `CN1CCN(c2ccnc3ccc(NC(=O)Cc4cccc(Cl)c4Cl)cc23)CC1`, the inhibition is 1.15% in assay [1], -1.14% in assay [2] and -0.31% in assay [3].

`Clc1ccc(C=NNc2ccnc3cc(Cl)ccc23)cc1`: the results for the inhibition in assay [1], in assay [2] and in assay [3] were 0.42%, 0.11% and -0.42%, respectively.

As to `CC(C)CCCC(C)(C)NC[C@@H](O)[C@H](Cc1ccccc1)NC(=O)c1cc(NC(C)C)cc(N2CCCCS2(=O)=O)c1F`, the inhibition was 7.51% in assay [1], 5.83% in assay [2] and 7.87% in assay [3].

For the compound `N=C(N)NN=Cc1ccc2ccc3ccccc3c2c1`, the inhibition in assay [1] is 5.52%; in assay [2], 7.75%; in assay [3], 4.14%.

As to `CC(=O)Oc1c(C(=O)C2CCC(C(C)(C)C)CC2)c(OC(C)=O)c2ccccc2c1OC(C)=O` (centres undefined), the inhibition in assay [1] was 8.82%; in assay [2], 11.5%; in assay [3] it was 7.73%.

For `CN(CCCCNC(=O)c1ccc(-c2ccccc2)cc1)C1CCc2c(O)cccc2C1` (centres undefined), the figures for the inhibition in assay [1], in assay [2] and in assay [3] were 2.79%, 2.13% and 1.18%, respectively.

For the compound `O=C(Nc1ccc(N2CCN(Cc3ccccc3)CC2)cc1)c1cccs1`, the inhibition is 0.15% in assay [1], 0.83% in assay [2] and -1.68% in assay [3].

Take `CC(C)c1cccc(OCC2CCN(c3ccc(C(=O)Nc4ccccc4)cn3)CC2)c1`: the inhibition stood at 11.2% in assay [1], 10.6% in assay [2] and 9.04% in assay [3].

Consider `CC1CCN(c2nc(C(=O)NCCc3ccc(Cl)c(Cl)c3)c(C(C)C)s2)CC1`, for which the inhibition was determined as 0.93% in assay [1], 0.99% in assay [2] and 2.67% in assay [3].

For the compound `COc1ccc2[nH]c(/C=C/c3cccc4ccc(C)nc34)nc2c1`, the inhibition in assay [1] came out at 2.88%; in assay [2] it was 2.44%; in assay [3], 0.69%.

With `CC(C)(C)CCOC(=O)N1CCc2c(cc(O)c(O)c2Cl)C(c2ccc(O)cc2)C1` (centres undefined), the inhibition in assay [1] was -1.94%; in assay [2] it was 0.65%; in assay [3] it was 14%.
